Source: PubChem
Ecoli rRNA inh – selective bacterial rRNA inhibition in E. coli. GFP signal change (wild-type ribosome), % (no concentration beside the values). E. coli WT GFP vs humanized-ribosome RFP mutants, fluorescence, 24 h; active compounds read low; DMSO median 0, no signal -100. 350,000 tested, 1.6% active;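 active means significant combined selectivity score with lowered wild-type GFP, culture density cut under 30%, mutant RFP and density less affected; inactive means any of these conditions unmet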
esBAF inh – SWI/SNF esBAF complex inhibition | reporter increase, % at 12.5 µM | mouse ES cells, Bmi1-luciferase knock-in reporter, 24 h; 100% = twice the neutral-well signal | 350,000 tested, 2% active; in the data active means activation above about 40%; inconclusive means no clear call, values can overlap the other calls;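 further: 0% = median of the plate's neutral control wells and 100% = double that signal; a rise in the Bmi1 reporter signal indicates esBAF inhibition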
MLL AF4-AF9 inh – MLL-AF4/AF9 protein interaction inhibition; P42568; AlphaScreen, biotin-AF4 peptide binding to FLAG-AF9; inhibition, % at 10 µM; 350,000 tested, 0.47% active; AID 651704;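 active means every replicate reaching a set inhibition limit, whatever the replicate mean, cut at about 25% in these data; inconclusive means mean inhibition reaches that limit but some replicates miss it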;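 further: 0% = plate neutral control median and 100% = total signal loss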
Wnt act – activates Wnt/beta-catenin signaling in a reporter cell assay | activation, % at 9.35 µM | 300,000 tested, 1.2% active | activator, plate reader; in the data active means activation above about 30%, passing the limit was not always enough; inconclusive means no clear call, values can overlap the other calls;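 further: 0% = neutral control wells and 100% = positive control wells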
MITF act – increases MITF-driven TRPM1 promoter luciferase signal. activation, % at 12.5 µM. 300,000 tested, 0.75% active. SK-MEL-5 TRPM1-promoter luciferase, 24 h; % of positive control, neutral wells = 0;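 active means mean activation of at least 80% with every replicate also reaching 80%; inconclusive means mean reaches 80% but some replicate falls short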;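 further: 0% = neutral control wells and 100% = parthenolide positive control wells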
The depositor's hits bear a star; ? = inconclusive; nt = not tested or not shown. Sampled rows, rich in hits. Any-hit rate of the full collection: about 3.7%.

SMILES	Ecoli rRNA inh	esBAF inh	MLL AF4-AF9 inh	Wnt act	MITF act
COc1ccc(CNC(=S)NCc2ccc(OC(C)C)cc2)cc1	-17	nt	1	-3	-14
Cc1ccc2nc(-c3ccc(NS(=O)(=O)c4c(C)n(C)c(=O)n(C)c4=O)cc3)sc2c1	0	nt	6	48*	?
COc1cccc(NC(=O)CSc2nc3ccccc3c3nc4ccccc4n23)c1	nt	22	nt	5	-16
CC(=O)c1nn(-c2ccc(Cl)cc2)cc1C(=O)c1ccccc1	-6	nt	-2	2	nt
CN1CCN(/N=C/c2c3ccccc3c(Cl)c3ccccc23)CC1	1	nt	25*	-3	14
C#CCOCCOCCOCCNc1nc(N2CCN(C(=O)[C@H](CCCCN)n3cc([C@@H](N)C(C)CC)nn3)CC2)nc(N2CCN(C(=O)[C@H](Cc3ccc(O)cc3)n3cc([C@@H](N)CC(C)C)nn3)CC2)n1 (some centres not stated)	15	-16	30*	16	-11
N#Cc1cc2c(nc1SCC(=O)O)CCCC2	nt	nt	nt	nt	2
O=C(N/N=C/c1cn(-c2ccccc2)nc1-c1ccc2c(c1)OCCO2)c1ccncc1	9	53*	-4	15	9
COc1ccc(/C=C\c2nc(=O)c3ccccc3o2)cc1	-47	-1	7	5	2
CC1=CC(C)(C)N2C(=O)C(=O)c3cc(OC(=O)c4ccco4)cc1c32	-23*	nt	31*	0	7
CCOc1ccc(/C(O)=C2/C(=O)C(=O)N(CCCn3ccnc3)C2c2cccs2)cc1Cl (configuration not stated)	nt	56*	nt	18	nt
Cc1ccc(C(=O)OCC(=O)N2CCc3ccccc32)cc1	nt	?	nt	23	108*
O=C(Oc1c(CN2CCOCC2)cc(Cl)c2cccnc12)c1ccccc1	-48	2	3	-2	-64
C[C@H]1CN([C@@H](C)CO)C(=O)Cc2cc(N(C)C)ccc2O[C@H]1CN(C)Cc1ccc(C(F)(F)F)cc1	-3	4	nt	nt	nt
CSc1ccc(/C=N/NC(=O)c2ccccc2Cl)cc1	11	79*	5	8	44
COc1ccccc1C(=O)Nc1ccc2c(c1)OCO2	nt	9	nt	nt	55
CNc1nc(Cl)nc2c1ncn2-c1ccccc1	6	17	4	8	-19
C[C@H]1CN([C@@H](C)CO)C(=O)Cc2cc(N(C)C)ccc2O[C@H]1CN(C)Cc1ccc2c(c1)OCO2	3	2	4	nt	nt
COc1ccc(-c2csc(Nc3ccc(C)cn3)n2)cc1	-17	nt	4	13	53
Fc1ccccc1-c1ccc(/C=N/Nc2nc3ccccc3[nH]2)o1	3	nt	8	53*	13
CCOC(=O)CN1C(=O)S/C(=C\c2ccc(-c3ccc(C(=O)O)c(Cl)c3)o2)C1=O	-24*	0	-9	0	6
COC(=O)CSc1nc2ccccc2c(=O)n1C	nt	-1	nt	42*	3
COc1ccc(/C(N)=N/OC(=O)c2cccs2)cc1	8	nt	nt	40*	61
COc1ccc(CN2CCNC(=O)C2CC(=O)NCCCC2CCCC2)c(C)c1C (configuration not stated)	-26*	5	-1	2	4
Cc1cc(C)cc(NC(=O)COC(=O)c2cccc(S(=O)(=O)N3CCCCC3)c2)c1	3	3	1	33*	-4
SMILES	Ecoli rRNA inh	esBAF inh	MLL AF4-AF9 inh	Wnt act	MITF act
Cc1cccc(N=Nc2c(N)n[nH]c2N)c1	5	8	7	2	nt
O=C1c2ccccc2C(=O)N1CCOc1ccccc1Cl	10	?	-6	24	86*
N#Cc1cccc(-c2ccc3c(c2)[C@@H]2[C@@H](CCN2C(=O)c2ccncc2)[C@@H](CO)N3)c1	19	61*	-4	nt	nt
O=C(N/C(=C/c1cccnc1)C(=O)N1CCOCC1)c1ccco1	18	nt	-1	-1	9
C/C(=N\Nc1ccc(Cl)cc1)c1ccccn1	nt	48*	nt	nt	29
COC(=O)CC(N)c1ccc(OC)c2ccccc12 (configuration not stated)	nt	1	nt	nt	nt
Cc1ccc(C(=O)NNC(=S)NC(=O)COc2ccccc2)cc1	-10	nt	0	0	-11
O=C(Nc1ccccc1)NC1CCCCC1	nt	46*	nt	nt	26
CC(Nc1ccc(S(=O)(=O)N2CCN(C)CC2)cc1[N+](=O)[O-])c1ccccc1 (configuration not stated)	12	nt	18	-3	-5
COc1ccc(Oc2nnc(C)c3ccccc23)cc1	nt	50*	nt	42*	89*
Cc1ccccc1N1CC(C(=O)NC2CCCC2)CC1=O (configuration not stated)	5	-7	-2	-1	2
NC(=O)c1c(NC(=O)c2ccccc2)sc2c1CCC2	-1	?	-2	65*	25
Cc1noc(C)c1NC(=O)Nc1ccc2c(c1)CC(=O)N([C@H](C)CO)C[C@H](C)[C@@H](CN(C)S(=O)(=O)c1ccc(Cl)cc1)O2	-4	-9	2	nt	nt
